Assay [1] can be described thus: OV-SAHO Cancer Cell Toxicity qHTS against the NCATS CANVASS Library (AID 1347348). Also: series mostly up to about 38 µM; nearly all actives have a fitted effect of over 55% in size. The essentials:
(§1)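 ATP content after 72 h treatment, detected by CellTiter-Glo luminescence (15min room-temperature development), reflects cell viability. Wells contained 1000 cells and received compounds at 11 concentrations.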
A general note: qHTS replaces the single test concentration by a dilution series.

Assay [2] in a line: U-118MG Cancer Cell Toxicity qHTS against the NCATS CANVASS Library (AID 1347351). The essentials: as §1
Assay [3] is described as follows: COV-362 Cancer Cell Toxicity qHTS against the NCATS CANVASS Library (AID 1347352). Also: series mostly up to about 38 µM. Put shortly:
(§2)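 1000 cells/well, 4 h pre-incubation 37 °C/5% CO2; 11-pnt titration; 72 h; CellTiter-Glo 15 min RT, luminescence.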

Assay [4] is described as follows: A2780 Cisplatin Sensitive Ovarian Cancer Cell Toxicity qHTS against the NCATS CANVASS Library (AID 1347353). Also: nearly all actives have a fitted effect of over 60% in size. Put shortly:
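750 cells/well, 4 h settle; 11-pt cpd titration; 72 h, 37 °C, 5% CO2; ATPLite 10 min RT; luminescence read.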

A short description of assay [5]: UWB1.289-WTBRCA1 Cancer Cell Toxicity qHTS against the NCATS CANVASS Library (AID 1347354). Put shortly:
as §2

A short description of assay [6]: KB-8-5-11 Cancer Cell Toxicity qHTS against the NCATS CANVASS Library (AID 1347364). Also: nearly all actives have a fitted effect of over 75% in size. Put shortly: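 CellTiter-Glo luminescence after 72 h exposure; 500 KB-8-5-11 cells/well, DMEM/10% FBS, 37C, 5% CO2; compounds in 11-pt qHTS. Follow-up confirmation included medium with 1uM tariquidar.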
Assay [7] can be described thus: KB-3-1 Cancer Cell Toxicity qHTS against the NCATS CANVASS Library (AID 1347366). Also: nearly all actives have a fitted effect of over 75% in size. Put shortly:
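Cytotoxicity toward KB-3-1 cells (500/well, DMEM + 10% FBS) was scored by CellTiter-Glo luminescence following 72 hr exposure at 37C, with bortezomib titrated as control.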

Assay [8] can be described thus: MCF7 Cancer Cell Toxicity qHTS against the NCATS CANVASS Library (AID 1347369). The essentials:
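This 72 hr qHTS scored MCF7 viability by CellTiterGlo luminescence, with 500 cells/well; bortezomib titration ran as control.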

Assay [9] deals with Nuclear receptor subfamily 1 group I member 3 (Homo sapiens) (UniProt Q14994). Nature of the assay: qHTS for Constitutive Androstane Receptor (CAR) Antagonist screened against the NCATS CANVASS Library (AID 1347372).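 Also: cells stimulated with 50 nM CITCO agonist so inhibition reflects antagonism; luciferase from CYP2B6 promoter reporter driven by hCAR in HepG2 cells; series mostly up to about 46 µM.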 Put shortly:
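Cells were seeded and left 4hr to attach, then received compound at 11 concentrations and 50 nM CITCO. Following 24hr incubation, fluorescence viability and luciferase luminescence were read sequentially.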

Assay [10] in a line: qHTS for Hypoxia signaling pathway (HIF-1) antagonists against the NCATS CANVASS Library (AID 1347374). Also: nearly all actives have a fitted effect of over 60% in size. Also: potency is read from the fitted curve at half-maximal effect. The essentials: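 Beta-lactamase reporter under HRE control in ME-180 cells; CoCl2 stimulus (60 uM solution as added), compounds 11-pt qHTS, 17 h 37C. CCF4 dye 2 h RT, 460/530 nm emission. CellTiter-Glo viability in same wells.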
Assay [11] is described as follows: qHTS for H2AX Agonists against the NCATS CANVASS Library (AID 1347378).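 Also: phospho-H2AX S139 level in CHO-K1 lysates by TR-FRET emission ratio.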 Put shortly:
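Signal is the 665/620 nm emission ratio from europium cryptate and d2 antibody pair, rising with S139-phosphorylated H2AX. CHO-K1 cells saw test agents for 3 hr at 37C; detection ran 24 hr at room temperature.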

A short description of assay [12]: Cytotoxicity qHTS for assessment of Hepg2 cells membrane integrity screened against the NCATS CANVASS Library (AID 1347387). Put shortly:
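LDH release read by fluorescence (560 nm ex/590 nm em) after CytoTox-ONE addition and 10 min RT; signal tracks lysed cells. HepG2, 2000 cells/well, plated overnight; compound 5 hr, 37C, 5% CO2, final 0.59 nM - 46 uM, 11 points.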

A short description of assay [13]: Viability qHTS for inhibitors of the SERCaMP assay screened against the NCATS CANVASS Library (AID 1347400). Also: series mostly up to about 92 µM; nearly all actives have a fitted effect of over 70% in size. Put shortly: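 CellTiter-Glo luminescence readout after 48 h compound exposure (11-pnt qHTS series) of SH-SY5Y-GLuc SERCaMP MJH297 cells seeded at 1000 cells/well; bortezomib positive control.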
Assay [14] can be described thus: Redox Reaction Profiling qHTS: Assay Interference Panel against the NCATS CANVASS Library (AID 1347401). Put shortly: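 Quantitative HTS over an 11-point series was run in HEPES pH 7.3 with 50 mM NaCl, 200 uM DTT and 5 uM resazurin. Initial and 15-min resorufin fluorescence readings were taken.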
A short description of assay [15]: SDT Cancer Cell Toxicity qHTS against the NCATS CANVASS Library (AID 1347365). Also: nearly all actives have a fitted effect of over 60% in size. The essentials: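 Luminescent ATP read-out (CellTiterGlo) after 72 hr compound exposure of dog glioma SDT cells, 500 per well. Eleven-point titrations; bortezomib titration run alongside as control.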
The nature of assay [16]: G06 Cancer Cell Toxicity qHTS against the NCATS CANVASS Library (AID 1347368). Also: nearly all actives have a fitted effect of over 60% in size. The essentials: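 ATP luminescence (CellTiterGlo) readout of cytotoxicity. Canine G06 glioma cells, 500/well, 72 hr incubation at 37C with compounds; bortezomib titration served as control.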
Assay [17] can be described thus: qHTS for activators of Nrf2/ARE signaling pathway screened against the NCATS CANVASS Library (AID 1347391). Also: nearly all actives have a fitted effect of over 60% in size. Put shortly: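 HepG2 ARE-bla; cpd 11-pt qHTS, 16 h 37C/5% CO2; CCF4 substrate 2 h RT; read ex 405 / em 460 + 530 nm. Viability by CellTiter-Glo luminescence, 30 min RT.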
Assay [18] can be described thus: qHTS for inhibitors of Wild type Zika virus screened against the NCATS CANVASS Library (AID 1347396).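 Also: ATP luminescence of surviving cells so rescue from viral cell killing; series mostly up to about 46 µM.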 Put shortly: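 Vero 766 (African green monkey) cells, 1000 per well, attached overnight, then compounds were added in an 11-point series before wild-type Zika virus infection. After 72 h at 37C, cell viability was read as CellTiter Glo luminescence.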

Results filed as inconclusive are left out. The source made the active and inactive calls. Calls follow the shape of the dose curve; as a rule, active = well fitted curve in the direction sought with a large enough effect; inconclusive = small, poorly fitted or top-dose-only effect, or another doubt; inactive = no such curve, though single readings can be large; an effect the other way counts as inactive or inconclusive. Numbered stars: 1 amine (or outer) side, 2 acyl side, 3 side chain; on linkers, the order of the positions; unused ones are H or OH. Bridge positions count the residues as written; N and C are the ends. Square brackets hold non-standard residues; d marks the D form. Peptide text beside a SMILES is read from it. ξ: configuration not given here. X1 = CCCCCCCCCC(=O)[C@H](C(=O)[*:2])[C@@H]1CNC(=O)[C@@H](N[*:1])CS1; Phe(3R-OH) = O=C([C@@H](N[*:1])[C@H](O[*:3])c1ccccc1)[*:2]; NMeTrp(4-OMe) = CN[C@@H](Cc1c[nH]c2cccc(OC)c12)C(=O)O; ξThr(3R)(O-yl) = C[C@@H](O[*:3])C(N[*:1])C(=O)[*:2]; NMeThr(3ξ) = CN[C@H](C(=O)O)C(C)O; NMeL = CN[C@@H](CC(C)C)C(=O)O; NMeV = CN[C@H](C(=O)O)C(C)C; ξIle = CC[C@H](C)C(N)C(=O)O; ξV = CC(C)C(N)C(=O)O

Chain of Nuclear receptor subfamily 1 group I member 3 (Homo sapiens) (Q14994 whole entry, looked up): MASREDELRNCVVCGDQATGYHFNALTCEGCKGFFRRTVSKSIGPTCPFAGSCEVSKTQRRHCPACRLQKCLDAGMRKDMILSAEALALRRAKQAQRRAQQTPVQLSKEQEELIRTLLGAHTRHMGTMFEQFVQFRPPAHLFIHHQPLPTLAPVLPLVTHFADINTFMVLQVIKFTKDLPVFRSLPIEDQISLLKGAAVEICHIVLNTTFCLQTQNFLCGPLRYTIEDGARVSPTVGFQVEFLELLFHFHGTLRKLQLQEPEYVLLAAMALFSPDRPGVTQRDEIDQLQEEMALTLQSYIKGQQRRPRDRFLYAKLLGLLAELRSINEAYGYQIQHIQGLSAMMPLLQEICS

Consider `CCCCCCCCCC(=O)[C@@H]1C(=O)N[C@@H](CC(C)C)C(=O)N[C@H](C)C(=O)N2CCC[C@H]2C(=O)N[C@@H](C(C)C)C(=O)N[C@H]2CS[C@H]1CNC2=O` (cyclo(L[dA]PV[X1])), for which the Potency entry in [1], in assay [2], in assay [3], in [4], in assay [5] and in [6] was “inactive” in each case. Further, the Potency result in assay [7], in assay [8], in assay [9], in [10], in assay [11] and in assay [13] was “inactive” in each case. The Potency entry in assay [14] is “inactive”. Also, the outcome in [12] was inactive.

Consider `O=C(O)[C@@]12CO[C@@]3(O)C4CCN(CC[C@H]31)[C@H]4c1c2[nH]c2ccccc12`, for which the Potency result in [1], in [2], in assay [3], in assay [4], in assay [5] and in assay [6] was “inactive” in each case. Besides, the Potency result in assay [15], in [7], in [16], in [8], in [9] and in assay [10] was “inactive” in each case. In addition, the Potency result in assay [11], in assay [17], in assay [18], in [13] and in [14] was “inactive” throughout. Also, in [12], the molecule was called inactive.

Regarding `C=C[C@]1(C)CC[C@@H]([C@H](C)C(=O)OCC)O1`, the Potency entry in [1], in assay [2], in [3], in assay [5], in assay [7] and in [8] was “inactive” in each case. For the same molecule, the Potency result in [10], in assay [11], in assay [18], in [13] and in [14] was “inactive” in each case. Also, in assay [12], the molecule was classed as inactive.

`CC[C@H](C)C(NC(=O)[C@@H](NC)C(C)C)C(=O)NC1C(=O)N(C)[C@@H](C(C)O)C(=O)N[C@@H](C(C)C)C(=O)N(C)[C@@H](CC(C)C)C(=O)NC(C(C)C)C(=O)N(C)[C@@H](C(C)C)C(=O)N(C)[C@@H](Cc2c[nH]c3cccc(OC)c23)C(=O)N[C@@H](C(C)C)C(=O)N[C@@H]([C@H](O)c2ccccc2)C(=O)N[C@@H](C(C)C)C(=O)O[C@@H]1C` (stereo partly drawn) (H-[NMeV][ξIle][ξThr(3R)(O-yl)][NMeThr(3ξ)]V[NMeL][ξV][NMeV][NMeTrp(4-OMe)]V[Phe(3R-OH)]V; ester 3-C): the Potency entry in assay [2], in assay [3], in assay [4], in assay [5], in assay [6] and in assay [7] was “inactive” in each case. Further, the Potency entry in assay [8], in [10], in [11], in assay [17], in assay [18] and in assay [13] was “inactive” in each case. In assay [14], the Potency entry was “inactive”. Also, in assay [12], the molecule was classed as inactive.

Regarding `COc1cc(/C=C2/C(=O)N(c3ccc(O)cc3C(=O)O)[C@H](c3ccc(O)c(OC)c3)C2C(=O)Nc2ccc(O)cc2C(=O)O)ccc1O` (stereo not given in full), the Potency entry in assay [1], in assay [2], in [3], in assay [4], in assay [5] and in assay [6] was “inactive” each time. Also, the Potency result in assay [15], in assay [7], in assay [16], in assay [8], in [9] and in [11] was “inactive” throughout. In addition, the Potency result in [17], in assay [18] and in assay [13] was “inactive” each time. For the same molecule, the Potency in assay [10] is 8.38 µM (active). Further, the result in assay [12] was inactive.

Source of the values: PubChem BioAssay (NCATS).
